# Screening data: PubChem, The Scripps Research Institute Molecular Screening Center
# Hits are enriched below; roughly 4.1% of the tested compounds scored in any of these assays.
# DAX1 inh-1 – inhibitors of DAX1 repression of SF-1 activated StAR promoter | HEK293T StAR-luciferase reporter, SF-1/DAX-1 repression relief | inhibition, % at 6.8 µM | 370,000 tested, 1.1% active | AID 652010;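 active = inhibition above the mean over all tested compounds plus 3 SD, cut at about 3.6% in these data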;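 note: 0% = DAX-1 cells with DMSO and 100% = cells lacking DAX-1 with DMSO; higher inhibition means more luminescence from relief of DAX-1 repression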
# hgDAF12 agonist – hgDAF-12 agonism, primary luciferase screen. HEK293 GAL4-hgDAF12 UAS-luciferase reporter, agonist luminescence; normalized to butyrate control. activation, % at 6.8 µM. 370,000 tested, 1.8% active;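 active = activation above a cutoff set at the mean of all screened compounds plus 3 SD, cut at about 10% in these data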;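 note: 0% = DMSO wells and 100% = sodium butyrate wells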
# DAX1 inh-2 – inhibitors of human orphan nuclear receptor DAX1 (NR0B1); HEK293 Gal4-DAX1 luciferase reporter, luminescence; inhibition, % at 6.75 µM; 340,000 tested, 0.99% active; P51843;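 active = inhibition above the mean over all tested compounds plus 3 SD, cut at about 4.2% in these data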;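 note: 0% = DAX1-transfected cells with DMSO and 100% = empty-vector control cells with DMSO; inhibition shows as a rise in luminescence from relieved DAX1 repression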
# hcDAF12 agonist – activates DAF-12 receptor from parasite H. contortus; HEK293 hcDAF-12 lit1-tk-luc reporter, luminescence; 0% DMSO, 100% Δ7-dafachronic acid; activation, % at 6.8 µM; 370,000 tested, 1.4% active; AID 652067;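 active = activation above the mean of all tested compounds plus 3 SD, cut at about 5.5% in these data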;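 note: 100% = response to 3 µM Δ7-dafachronic acid high control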
# ssDAF12 agonist – S. stercoralis DAF-12 activation, primary screen. HEK293 ssDAF-12/GRIP1 lit1-tk-luc reporter, luminescence; % of 3 µM dafachronic acid response. activation, % at 6.8 µM. 370,000 tested, 1% active;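 active = activation above the mean over all tested compounds plus 3 SD, cut at about 0.9% in these data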;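 note: 0% = DMSO-only wells and 100% = 3 µM delta7-dafachronic acid wells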
# DAX1 conf – NR0B1 (human) inhibition, confirmation | shares compounds with DAX1 inh-1 | inhibition, % at 6.8 µM | HEK293T StAR-promoter luciferase reporter, SF-1/DAX-1 repression | 2,400 tested, 87% active | AID 652134;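 active = inhibition above the average of every tested compound plus 3 SD, cut at about 3.8% in these data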;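 note: 0% = DAX-1 cells with DMSO and 100% = no DAX-1 control cells with DMSO; active compounds raise luminescence by relieving repression of the StAR reporter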
# Target sequence (P51843 whole entry, looked up): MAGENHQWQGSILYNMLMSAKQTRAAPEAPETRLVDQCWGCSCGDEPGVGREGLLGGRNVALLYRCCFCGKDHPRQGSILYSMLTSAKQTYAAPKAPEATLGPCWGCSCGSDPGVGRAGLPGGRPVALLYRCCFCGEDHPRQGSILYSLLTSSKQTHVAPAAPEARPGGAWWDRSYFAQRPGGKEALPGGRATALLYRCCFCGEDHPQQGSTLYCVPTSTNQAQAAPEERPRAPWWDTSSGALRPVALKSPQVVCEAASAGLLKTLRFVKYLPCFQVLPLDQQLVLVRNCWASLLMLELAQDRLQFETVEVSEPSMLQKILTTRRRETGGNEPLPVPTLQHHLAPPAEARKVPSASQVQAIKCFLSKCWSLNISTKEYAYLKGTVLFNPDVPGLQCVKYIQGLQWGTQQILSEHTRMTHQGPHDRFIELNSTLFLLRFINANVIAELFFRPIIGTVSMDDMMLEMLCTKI
# SF1 mutant ctr – nonselective inhibitor or artifact in SF-1 mutant DAX1 counter-screen. shares compounds with DAX1 inh-1. HEK293 StAR-luciferase, SF-1 AF2 mutant, luminescence. inhibition, % at 6.8 µM. 2,400 tested, 78% active;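 active = inhibition above the mean of all tested compounds plus 3 SD, cut at about 3% in these data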;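 note: 0% = DAX-1 transfected cells with DMSO and 100% = cells without DAX-1 with DMSO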
# LXRb hcDAF ctr – LXR-beta agonism as hcDAF-12 counter-screen. HEK293 Gal4-LXR tk-luc reporter, luminescence, 24 h; normalized: DMSO 0%, positive control 100%. 3,400 tested, under 10 active. shares compounds with hcDAF12 agonist. activation, % at 6.8 µM;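 active = mean percent activation of the reporter above a cutoff set as the average over tested compounds plus their standard deviation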
# hcDAF12 conf – confirmation of H. contortus DAF-12 agonists | shares compounds with hcDAF12 agonist | activation, % at 6.8 µM | HEK293 hcDAF-12 lit1-tk-luc reporter, luminescence; % of Δ7-dafachronic acid response | 3,400 tested, 61% active;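 active = mean activation across triplicate tests above the threshold derived from the earlier primary screen, cut at about 5.5% in these data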;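 note: 0% = DMSO only wells and 100% = 3 µM Δ7-dafachronic acid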
# hgDAF12 conf – confirmation of H. glycines DAF-12 agonists; 3,300 tested, 80% active; activation, % at 6.8 µM; shares compounds with hgDAF12 agonist; HEK293 GAL4-hgDAF12 luciferase reporter, agonist mode; percent of butyrate response;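 active = mean activation over triplicate wells above the hit cutoff derived from the earlier primary screen, cut at about 11% in these data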;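 note: 0% = DMSO low control and 100% = 2 mM sodium butyrate high control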
# LXR ag 2 – LXR-beta agonism as DAF-12 counter-screen; shares compounds with hgDAF12 agonist; HEK293 Gal4-LXR luciferase reporter, 24 h; activation, % at 6.8 µM; 3,300 tested, under 10 active;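 active = mean activation of the triplicate above a set limit carried over from the primary screen, none filed active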
# Starred values were filed as active, the others as inactive; . = no result given.
SMILES,DAX1 inh-1,hgDAF12 agonist,DAX1 inh-2,hcDAF12 agonist,ssDAF12 agonist,DAX1 conf,SF1 mutant ctr,LXRb hcDAF ctr,hcDAF12 conf,hgDAF12 conf,LXR ag 2
COc1cc(NC(=O)C(OC(=O)CNC(=O)c2ccccc2)c2ccccc2)cc(C(F)(F)F)c1 (centres undefined),.,4.3,.,-2.9,-2.1,.,.,.,.,.,.
O=C(Cc1ccccc1)Nc1ccc(N2CCCCC2)cc1,5.1*,24.9*,1.6,5.5,1.7*,13.6*,7.3*,.,.,17.6*,0.9
O=[N+]([O-])c1ccccc1OCc1nc(-c2cccs2)no1,8.5*,13.8*,2.2,4.5,0.5,11.3*,6.2*,.,.,14.2*,0.9
O=C(Cn1nnc2ccccc21)c1ccc(Br)cc1,1.2,1.5,1.5,-0.3,-1.5,.,.,.,.,.,.
O=C(Nc1nnc([C@@H]2C[C@H](O)[C@@H](CO)O2)s1)Nc1ccccc1F,7.3*,15.2*,.,4.8,-0.3,7.2*,3.4*,.,.,10.9*,0.4
O=C(Nc1nnc([C@@H]2C[C@H](O)[C@@H](CO)O2)s1)c1cccc2ccccc12,5.0*,24.8*,.,3.6,0.8,8.7*,5.6*,.,.,13.2*,0.5
CCN(CC)C(=O)CC[C@H]1CC[C@]2(CCCN(C(=O)c3ccc4ccccc4n3)C2)O1,0.3,-0.9,.,-1.9,-0.9,.,.,.,.,.,.
COCCNC(=O)c1nc2ccccc2s1,0.9,1.8,0.0,4.8,-0.6,.,.,.,.,.,.
COc1ccc(C(=O)Nc2nc3ccccc3c(=O)[nH]2)cc1,6.3*,18.5*,2.2,6.9*,1.1*,14.3*,8.8*,1.4,5.1,16.5*,1.3
CC(C)(C)Nc1ncnc2c1cnn2-c1ccccc1,9.0*,16.5*,1.0,5.3,0.8,15.5*,4.7*,.,.,11.7*,1.2
CCOC(=O)[C@]12CCCC=C1N(Cc1ccc(Cl)cc1Cl)C(=O)[C@H](CC(=O)N1CCSCC1)C2,-0.4,1.5,.,-1.1,-1.1,.,.,.,.,.,.
N#C/C(=N\Nc1ccc(F)cc1)C(=N)N1CCCCC1,6.0*,18.2*,5.3*,8.1*,0.9*,17.8*,7.1*,1.4,4.7,17.9*,0.8
COc1ccc(NC(=O)Nc2cccc(OC)c2)cc1,1.8,7.3,0.4,1.7,-0.8,.,.,.,.,.,.
N#Cc1c(-c2ccccc2)nc(-c2ccccc2)[nH]c1=O,-0.1,-1.6,0.1,-0.5,-0.8,.,.,.,.,.,.
O=C(Nc1ccc(N2CCCCC2)cc1)c1ccccc1,7.3*,14.7*,-1.0,7.2*,-0.1,17.3*,6.7*,1.5,5.0,16.6*,0.8
O=C(c1cccc(I)c1)N1CCC(Oc2cccnc2)CC1,0.5,-2.1,.,-1.3,-1.8,.,.,.,.,.,.
CC(=O)Nc1ccc2oc(-c3ccccc3)nc2c1,5.6*,15.2*,4.0,1.9,0.7,12.2*,8.8*,.,.,15.1*,0.7
O=C(Nc1ccc2c(c1)OCCO2)c1cccs1,4.7*,18.9*,-0.3,8.3*,0.6,14.5*,7.6*,1.4,4.0,13.4*,0.6
C/C=C/c1ccc([C@@H]2[C@H](CO)N(S(C)(=O)=O)[C@H]2CN(C)C(=O)CC)cc1,0.0,5.6,.,-1.7,-1.1,.,.,.,.,.,.
